Calls of active or inactive are those of the source. Rule for the calls: active = hit-call score of the fitted dose curve at least 0.9, where 1 is the maximum; inactive = score below 0.9.
Key:
Conditions in all cases: mRNA level, 48 h; actives raise or lower the signal
[1] = read-out: Nuclear factor erythroid 2-related factor 2 (Homo sapiens) (UniProt Q16236); assay: LTEA_HepaRG_NFE2L2: Life Technologies and Expression Analysis (LTEA) Assay for Nuclear factor erythroid 2-related factor 2 (NFE2L2) Transcription Factor using HepaRG (AID 2283527)
Method in brief: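 Human liver HepaRG line treated in duplicate for 48 h with an eight-point series topping at 100 uM. Gene expression of NFE2L2 by qRT-PCR, bidirectionally fitted against the vehicle control.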

[2] = read-out: succinate dehydrogenase complex iron sulfur subunit B (SDHB), SDHB (gene 6390); assay: LTEA_HepaRG_SDHB: Life Technologies and Expression Analysis (LTEA) Assay for succinate dehydrogenase complex iron sulfur subunit B (SDHB) using HepaRG (AID 2283528)
Method in brief: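 HepaRG, 48 h exposure, 8-pt half-log series from 100 uM in 0.5% DMSO, duplicates. Readout: SDHB mRNA by Fluidigm qRT-PCR vs housekeeping genes; bidirectional fit relative to DMSO.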

[3] = read-out: Signal transducer and activator of transcription 3 (Homo sapiens) (UniProt P40763); assay: LTEA_HepaRG_STAT3: Life Technologies and Expression Analysis (LTEA) Assay for Signal transducer and activator of transcription (STAT3) using HepaRG (AID 2283529)
Method in brief: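 In this transcriptional endpoint, HepaRG cultures receive test chemicals at up to 100 uM for 48 h, tested in duplicate. STAT3 mRNA is normalized to ACTB, GAPDH and POLR2A.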

[4] = read-out: solute carrier (SLCO1B1), SLCO1B1 (gene 10599); assay: LTEA_HepaRG_SLCO1B1: Life Technologies and Expression Analysis (LTEA) Assay for solute carrier (SLCO1B1) using HepaRG (AID 2283530)
Method in brief: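 SLCO1B1 transcript read by qRT-PCR (Fluidigm arrays), normalized to three housekeeping genes, after 48 h chemical exposure of HepaRG cells; bidirectional concentration-response fitting versus 0.5% DMSO baseline. Eight-point half-log series, maximum 100 uM.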

[5] = read-out: sulfotransferase 2A1 (SULT2A1), SULT2A1 (gene 6822); assay: LTEA_HepaRG_SULT2A1: Life Technologies and Expression Analysis (LTEA) Assay for sulfotransferase 2A1 (SULT2A1) using HepaRG (AID 2283531)
Method in brief: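 HepaRG, 48 h chemical exposure, 8-pt half-log curve from 100 uM in 0.5% DMSO, duplicates. Readout: TaqMan qRT-PCR of SULT2A1 mRNA, housekeeping-normalized. Bidirectional fit vs DMSO baseline.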

[6] = read-out: Transforming Growth Factor (TGFA), TGFA (gene 7039); assay: LTEA_HepaRG_TGFA: Life Technologies and Expression Analysis (LTEA) Assay for Transforming Growth Factor (TGFA) using HepaRG (AID 2283532)
Method in brief: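 Gene expression of TGFA was quantified by qRT-PCR after human HepaRG cells were treated for 48 h with test chemicals (eight concentrations, highest 100 uM, 0.5% DMSO). Activity in either direction was fitted relative to DMSO.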

[7] = read-out: Transforming Growth Factor (TGFB1), TGFB1 (gene 7040); assay: LTEA_HepaRG_TGFB1: Life Technologies and Expression Analysis (LTEA) Assay for Transforming Growth Factor (TGFB1) Transporter using HepaRG (AID 2283533)
Method in brief: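 qRT-PCR readout of TGFB1 transcript in HepaRG lysates, normalized to three housekeeping genes; gain or loss of signal fitted relative to 0.5% DMSO vehicle. Exposure: 48 h, 8-point curve from 100 uM, duplicate wells.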

TIMP1, TIMP1 (gene 7076) = assay: LTEA_HepaRG_TIMP1: Life Technologies and Expression Analysis (LTEA) Assay for TIMP1 using HepaRG (AID 2283534)
Method in brief: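 HepaRG, 48 h exposure, 8-pt half-log series from 100 uM in 0.5% DMSO, duplicates; TIMP1 transcript by Fluidigm qRT-PCR, housekeeping-normalized; bidirectional curve fit vs DMSO baseline.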

[8] = read-out: Tumor necrosis factor receptor 1 (TNFRSF1A), TNFRSF1A (gene 7132); assay: LTEA_HepaRG_TNFRSF1A: Life Technologies and Expression Analysis (LTEA) Assay for Tumor necrosis factor receptor 1 (TNFRSF1A) using HepaRG (AID 2283535)
Method in brief: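 HepaRG, 48 h plating then 48 h chemical exposure, serum-free induction media; 8-pt CRC from 100 uM, half-log, 0.5% DMSO vehicle, duplicates. Readout: TaqMan qRT-PCR (Fluidigm), housekeeping-gene normalized; bidirectional fit vs DMSO.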

[9] = read-out: Thyroid Hormone Responsive (THRSP), THRSP (gene 7069); assay: LTEA_HepaRG_THRSP: Life Technologies and Expression Analysis (LTEA) Assay for Thyroid Hormone Responsive (THRSP) using HepaRG (AID 2283536)
Method in brief: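 Cell model: human HepaRG, approx. 100,000 cells/well, 0.5% DMSO vehicle. Exposure lasts 48 h; phenobarbital 1 mM serves as induction positive control. Gene expression is measured by qRT-PCR against three endogenous control genes.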

Measured: AC50

Sequence of Signal transducer and activator of transcription 3 (Homo sapiens) (P40763 whole entry, looked up): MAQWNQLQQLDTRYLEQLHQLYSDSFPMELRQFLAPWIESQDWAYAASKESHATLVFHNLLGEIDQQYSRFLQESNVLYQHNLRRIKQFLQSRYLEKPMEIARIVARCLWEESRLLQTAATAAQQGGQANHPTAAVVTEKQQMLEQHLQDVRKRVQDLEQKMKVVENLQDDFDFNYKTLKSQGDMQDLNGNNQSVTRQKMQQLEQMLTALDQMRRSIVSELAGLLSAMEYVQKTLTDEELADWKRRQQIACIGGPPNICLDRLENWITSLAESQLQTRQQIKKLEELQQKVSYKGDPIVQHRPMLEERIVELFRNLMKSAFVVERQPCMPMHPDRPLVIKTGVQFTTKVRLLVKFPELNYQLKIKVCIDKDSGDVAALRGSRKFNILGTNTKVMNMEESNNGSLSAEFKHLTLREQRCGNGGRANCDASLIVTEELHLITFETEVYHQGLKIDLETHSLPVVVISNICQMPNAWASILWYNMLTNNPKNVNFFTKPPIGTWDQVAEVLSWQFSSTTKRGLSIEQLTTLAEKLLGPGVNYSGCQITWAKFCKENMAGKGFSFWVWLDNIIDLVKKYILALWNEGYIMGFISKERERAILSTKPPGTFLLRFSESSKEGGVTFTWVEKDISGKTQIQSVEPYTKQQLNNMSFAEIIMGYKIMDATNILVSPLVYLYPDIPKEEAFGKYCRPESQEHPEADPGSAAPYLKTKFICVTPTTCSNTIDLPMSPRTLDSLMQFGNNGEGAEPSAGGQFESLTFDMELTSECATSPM
Sequence of Nuclear factor erythroid 2-related factor 2 (Homo sapiens) (Q16236 whole entry, looked up): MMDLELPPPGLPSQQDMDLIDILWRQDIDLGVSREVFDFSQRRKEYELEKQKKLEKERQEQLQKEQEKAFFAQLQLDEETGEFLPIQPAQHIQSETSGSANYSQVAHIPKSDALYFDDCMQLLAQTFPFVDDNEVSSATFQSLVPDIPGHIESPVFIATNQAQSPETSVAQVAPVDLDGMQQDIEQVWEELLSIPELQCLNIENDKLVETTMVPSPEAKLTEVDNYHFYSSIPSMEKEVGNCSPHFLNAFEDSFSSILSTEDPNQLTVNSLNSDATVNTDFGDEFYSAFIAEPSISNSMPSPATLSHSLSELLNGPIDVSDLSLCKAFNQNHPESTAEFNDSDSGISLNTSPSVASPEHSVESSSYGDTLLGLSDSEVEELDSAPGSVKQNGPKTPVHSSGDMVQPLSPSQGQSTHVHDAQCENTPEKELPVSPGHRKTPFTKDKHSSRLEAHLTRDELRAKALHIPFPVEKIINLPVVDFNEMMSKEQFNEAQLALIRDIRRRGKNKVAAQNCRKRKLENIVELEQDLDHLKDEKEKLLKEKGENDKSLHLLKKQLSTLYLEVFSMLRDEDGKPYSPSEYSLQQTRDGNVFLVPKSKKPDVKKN

CC#Cc1cc(C)nc(Nc2ccccc2)n1
active: [1] 30.2 µM | [3] 6.11 µM | [4] 29.2 µM | [5] 5.75 µM | [9] 6.1 µM
inactive: [2] | [6] | [7] | TIMP1, TIMP1 (gene 7076) | [8]

CCCCCCCCCc1ccc(O)cc1
inactive: all assays above

O=C(N[C@H]1CN2CCC1CC2)c1cc2ccoc2cn1
not listed: [6]
inactive: all other assays above

Cc1cccc([N+](=O)[O-])c1
inactive: all assays above

Nc1ccc(-c2ccc(N)cc2)cc1
inactive: all assays above

CC(c1ccc(O)cc1)(c1ccc(O)cc1)c1ccc(O)cc1
inactive: [4] | [6] | [7] | [8]
active: [1] 73.9 µM | [2] 50 µM | [3] 90.9 µM | [5] 84 µM | TIMP1, TIMP1 (gene 7076) 85.3 µM | [9] 23.9 µM

Cc1cc(-c2ccc(N)c(C)c2)ccc1N
inactive: all assays above

Cc1ccccc1[N+](=O)[O-]
inactive: all assays above

Clc1ccc(C(Cl)(Cl)Cl)cc1
inactive: all assays above

C=CC(N)=O
inactive: all assays above

CO/C=C(/C(=O)OC)c1ccccc1COc1cccc(C(F)(F)F)n1
inactive: [2] | [7]
active: [1] 21.6 µM | [3] 3.4 µM | [4] 8.29 µM | [5] 21.5 µM | TIMP1, TIMP1 (gene 7076) 26.8 µM | [8] 4.97 µM | [9] 7.31 µM

CCC(C)(c1ccc(O)cc1)c1ccc(O)cc1
active: [9] 87.3 µM
not listed: [6]
inactive: all other assays above

CCCN(CCC)N=O
inactive: all assays above

CCOC(=O)C(O)(c1ccc(Cl)cc1)c1ccc(Cl)cc1
inactive: all assays above

CCC(C)(CC)c1cc(NC(=O)c2c(OC)cccc2OC)on1
active: [1] 14.9 µM | [7] 50 µM | [9] 41.2 µM
inactive: all other assays above

COc1ccc(O)c(C(C)(C)C)c1
not listed: [8]
inactive: all other assays above

CCC(C)c1cc([N+](=O)[O-])cc([N+](=O)[O-])c1O (stereo unspecified)
inactive: [1] | [7]
active: [2] 0.656 µM | [3] 0.631 µM | [4] 2.32 µM | [5] 3.13 µM | TIMP1, TIMP1 (gene 7076) 2.51 µM | [8] 4.74 µM | [9] 1.98 µM

NS(=O)(=O)C(F)(F)C(F)(F)C(F)(F)C(F)(F)C(F)(F)C(F)(F)C(F)(F)C(F)(F)F
active: [1] 2.76 µM | [2] 4.97 µM | [3] 15.2 µM | [4] 9.33 µM | [5] 13.1 µM | [6] 12 µM | [7] 39.4 µM | TIMP1, TIMP1 (gene 7076) 12.4 µM | [8] 29.4 µM | [9] 7.4 µM

Cc1ccccc1O
not listed: [6]
inactive: all other assays above

ClC(Cl)=C(c1ccc(Cl)cc1)c1ccc(Cl)cc1
active: [5] 12 µM | [9] 77.6 µM
inactive: all other assays above

O=C(O)C(F)(F)C(F)(F)C(F)(F)C(F)(F)C(F)(F)C(F)(F)C(F)(F)C(F)(F)C(F)(F)F
inactive: [1]
active: [2] 88.9 µM | [3] 79.3 µM | [4] 61.8 µM | [5] 35.7 µM | [6] 23.4 µM | [7] 23.3 µM | TIMP1, TIMP1 (gene 7076) 91.7 µM | [8] 78 µM | [9] 15.6 µM

CC(C)(O)C(=O)Nc1ccc([N+](=O)[O-])c(C(F)(F)F)c1
active: [4] 0.0191 µM | [6] 0.0264 µM
inactive: all other assays above

C[C@]12CCC(=O)C=C1CC[C@@H]1[C@@H]2CC[C@]2(C)C(=O)CC[C@@H]12
active: [5] 15.2 µM | [6] 50 µM | [9] 1.39 µM
inactive: all other assays above

C=CC(=O)NCNC(=O)C=C
not listed: [6]
inactive: all other assays above

O=C(O)C(F)(F)C(F)(F)C(F)(F)C(F)(F)C(F)(F)F
active: [4] 9.92 µM
inactive: all other assays above

CCOP(=S)(OCC)SCSC(C)(C)C
active: [5] 10.4 µM
inactive: all other assays above

Clc1ccc(C(c2ccccc2Cl)C(Cl)(Cl)Cl)cc1 (stereo unspecified)
active: [9] 55.8 µM
inactive: all other assays above

CC1=C2C[C@H]3[C@@H](CC=C4C[C@@H](O)CC[C@@]43C)[C@@H]2CC[C@]12O[C@@H]1C[C@H](C)CN[C@H]1[C@H]2C
not listed: [6]
inactive: all other assays above

c1cc2ccc3cccc4ccc(c1)c2c34
not listed: [6]
inactive: all other assays above

Cc1cccc(C)c1N
inactive: all assays above

Oc1ccc(Cl)cc1Cl
inactive: all assays above

Reference: PubChem BioAssay (EPA / NIEHS)
